# Bioassay records as filed in PubChem.
# GDH-TPI counter-1: GDH-TPI coupled enzyme inhibition counter-screen | inhibition, % at 4.8 µM | AID 588335 | GDH-TPI coupled enzyme counterscreen, NADH absorbance | hit rate 1.2% among 360,000; in the data active = inhibition above about 30%;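 also: 0% = DMSO wells and 100% = wells lacking the enzyme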
# BJeLR viability: BJeLR cell viability loss; AID 1554; hit rate 0.17% among 300,000; inhibition, % (no concentration beside the values); BJeLR (HRASV12) viability, CellTiter-Glo ATP luminescence, 48 h; in the data active = inhibition above about 50%
# PrPC TRFRET: reduces human prion protein on the cell surface. cell surface PrPC, TR-FRET read-out. AID 720596. P04156. inhibition, % at 13.8 µM. hit rate 0.43% among 370,000; in the data active = inhibition above about 24%; also: 0% = median of the test wells and 100% = reference compound wells
# PrP 5UTR inh: inhibition of PrP 5' UTR reporter expression. cell-based PrP 5' UTR mRNA reporter, plate reader. inhibition, % (no concentration beside the values). hit rate 0.35% among 340,000; in the data active = inhibition above about 52%; also: 0 = median of the neutral control wells
# FBA Mtb inh: inhibits M. tuberculosis FBA enzyme; P9WQA3; hit rate 2.3% among 360,000; AID 588726; purified M. tuberculosis FBA, fluorescence read-out; inhibition, % at 1 µM;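 also: 0% = vehicle and 100% = reference inhibitor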
# Target sequence (P9WQA3 whole entry, looked up): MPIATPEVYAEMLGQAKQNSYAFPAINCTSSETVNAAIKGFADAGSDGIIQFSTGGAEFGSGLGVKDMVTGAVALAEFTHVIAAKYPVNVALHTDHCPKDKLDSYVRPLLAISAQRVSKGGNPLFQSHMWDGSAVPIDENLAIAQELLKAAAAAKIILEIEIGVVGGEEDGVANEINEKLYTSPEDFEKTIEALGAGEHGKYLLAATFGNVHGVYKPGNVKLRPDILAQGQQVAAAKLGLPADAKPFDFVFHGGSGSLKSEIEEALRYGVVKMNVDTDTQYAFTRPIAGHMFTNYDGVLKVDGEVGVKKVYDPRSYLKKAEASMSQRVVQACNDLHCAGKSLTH
# PfHsp40 yeast: compounds rescuing yeast from Plasmodium falciparum HSP40 toxicity | growth rescue, % at 12.5 µM | S. cerevisiae expressing PfHsp40, growth rescue, ATP luminescence | AID 504582 | hit rate 0.68% among 340,000; in the data active = growth rescue above about 28%, passing the limit was not always enough;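 also: yeast W303a lacking pdr1 and pdr3 grown in galactose medium; growth measured after three days at 30 °C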
# Mtb FBA confirm: confirmation of M. tuberculosis fructose-bisphosphate aldolase inhibitors; shares compounds with FBA Mtb inh; hit rate 78% among 5,600; purified M. tuberculosis FBA, fluorescence read-out; inhibition, % at 1 µM; AID 651616;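 also: 0% = vehicle wells and 100% = reference inhibitor wells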
# GDH-TPI counter-2: inhibits GDH-TPI coupling enzymes, flagging Mtb FBA hits | shares compounds with FBA Mtb inh | GDH-TPI coupled enzyme counterscreen, fluorescence | inhibition, % at 1 µM | hit rate 81% among 5,600 | AID 652141; in the data active = inhibition above about 10%
# GDH-TPI DR: counter-screen for M. tuberculosis FBA inhibitors: GDH-TPI dose response | shares compounds with FBA Mtb inh | GDH-TPI coupled enzyme assay, fluorescence, artifact counterscreen | IC50, µM | hit rate 79% among 170; call rule not given here
# * marks the source's active call; other numbers are inactive results; ? = inconclusive; · = no result shown; + = active, no number. An excerpt weighted towards active compounds, which were near 4.5% of everything screened. Rule as the data show it, unless noted: active = inhibition above about 27%; inactive = the rest.
SMILES,GDH-TPI counter-1,BJeLR viability,PrPC TRFRET,PrP 5UTR inh,FBA Mtb inh,PfHsp40 yeast,Mtb FBA confirm,GDH-TPI counter-2,others
CC(=O)NN1C(=O)/C(=C2/Sc3ccccc3N2C)SC1=S,0,-2,-9,-21,-7,-1,·,·,
CC(=O)N1NC(=Nc2ccccc2)SC1(C)C,-4,29,0,-14,0,-2,·,·,
COc1ccccc1-c1cc2nc(-c3ccccc3)cc(N3CCN(C(=O)c4ccco4)CC3)n2n1,6,·,9,·,48*,·,54*,43*,
COc1cccc2sc(Nc3nc(-c4ccccn4)cs3)nc12,23,37,·,-33,2,?,·,·,
Cc1ccc(/C=C2\CCC3=C2OC(N)=C(C#N)C3c2ccc(C)cc2)cc1 (stereo not given),10,-6,·,-33,7,0,·,·,
COC(=O)C1CN(Cc2cn(Cc3ccc(Cl)cc3)nn2)CCS(=O)(=O)N1Cc1ccccc1 (stereo not given),·,·,1,·,·,·,·,·,
COc1cccc(-c2ccc(C#N)c(OC(=O)c3ccc(Cl)cc3)n2)c1,21,-5,-6,-9,95*,1,135*,106*,
CCOc1ccc(S(=O)(=O)NC2CCCCCC2)cc1,2,2,1,-10,0,1,·,·,
O=C(CCNS(=O)(=O)c1ccccc1)N1CCN(c2ccccc2F)CC1,-3,6,5,1,3,0,·,·,
CCC1CCCCN1CCCNC(=O)c1cn(C)c2ccc(S(=O)(=O)N3CCOCC3)cc2c1=O (stereo not given),13,0,-5,-14,-3,1,·,·,
CCc1ccccc1N(C(=O)c1snc(C(N)=O)c1N)C(C(=O)NCC1CCCO1)c1ccc(C)o1 (stereo not given),9,-4,0,-11,49*,1,10,-3,
Cc1ccc(C(C)C)c(OCc2ccc(C(=O)N/N=C/c3ccc(C(=O)O)cc3)cc2)c1,9,-6,7,3,0,2,·,·,
Cc1csc(CNc2ncnc3ccc(-c4cccnc4)cc23)c1,0,·,-1,-6,0,0,·,·,
Cc1cc(=O)[nH]c2ccc(S(=O)(=O)N3CCOCC3)cc12,-4,-1,7,-6,72*,2,124*,137*,
O=C(CSc1ncccn1)NCc1ccc(F)cc1,6,-11,1,9,1,1,·,·,
O=c1cc(/C=C/c2c(F)cccc2Cl)[nH]c2ccccc12,14,17,6,-124,45*,-2,53*,33*,
Cc1ccc2nc(-c3ccc(-c4cccc(Cl)c4)cc3)c(NCc3ccccc3)n2c1,36*,-7,4,3,29*,2,12,9,GDH-TPI DR=1.5*
O=c1oc(C2(O)CCCCC2)cc2ccc(/C=C/c3ccc(F)cc3)cc12,8,·,0,-18,32*,-1,34*,24*,
CC(=O)NC(c1ccco1)c1cc(Cl)c2cccnc2c1O (stereo not given),7,·,6,·,1,·,·,·,
Cc1cc(C)c2c(N)c(C(=O)Nc3ccccc3Br)sc2n1,11,-3,8,-48,42*,1,152*,117*,
O=C(O)COc1c(-c2ccco2)oc2ccccc2c1=O,25,-1,2,1,46*,0,+,+,
NC(=O)COc1c(-c2ccco2)oc2ccccc2c1=O,26,19,-18,-22,21,-2,·,·,
O=[N+]([O-])c1ccccc1C=Nn1c(-c2cc(-c3ccccc3)n[nH]2)n[nH]c1=S,·,·,-21,·,·,·,·,·,
COc1cc2ccc(=O)oc2c(O)c1O,13,·,-4,-18,5,6,·,·,
COc1ccc(S(=O)(=O)N2CCOC23CCN(C(=O)c2c(F)cccc2Cl)CC3)cc1,2,-1,5,-14,0,0,·,·,
SMILES,GDH-TPI counter-1,BJeLR viability,PrPC TRFRET,PrP 5UTR inh,FBA Mtb inh,PfHsp40 yeast,Mtb FBA confirm,GDH-TPI counter-2,others
O=C(O)CNS(=O)(=O)c1ccc2c(c1)C(=O)c1cc(S(=O)(=O)NCC(=O)O)ccc1-2,12,-3,-71,-10,2,0,·,·,
CC(=O)NC(c1cccs1)c1cc(Cl)c2ccccc2c1O (stereo not given),16,·,-6,-11,36*,-1,84*,58*,
CCSc1n[nH]c2nc3c(c(=O)n12)C1(CCCC1)Cc1ccccc1-3,4,2,-1,-95,28*,0,-2,-4,
COc1ccc(Cl)cc1-c1nc(SCC(=O)NC(C)(C)C)n[nH]1,-8,-6,7,-14,29*,1,100*,93*,
COc1ccc(/C=C/C(=O)NC(=S)NN2CCCCC2c2cccnc2)cc1OC (stereo not given),13,-7,6,18,1,1,·,·,
Cc1ccc2nc(-c3ccc(NC(=O)CSc4nnc(-c5cccc(Cl)c5)n4Cc4ccco4)cc3)sc2c1,·,·,0,·,·,·,·,·,
CC(C)(C)c1ccc(-c2nnc3sc(COc4ccccc4)nn23)cc1,·,·,-2,·,·,·,·,·,
CN(C)c1ccc2c(O)cc(=O)n(C)c2c1,18,5,-5,-27,37*,-2,29*,25*,
CN1C(=O)Cc2cc(S(=O)(=O)Nc3ccc(N4CCOCC4)cc3)ccc21,-9,-1,-12,-10,-2,1,·,·,
Cc1ccc(-c2cc(-c3ccc(C)cc3)[n+](-c3ccc(C(=O)[O-])cc3)c(-c3ccc(C)cc3)c2)cc1,46*,78*,-21,-1,38*,2,14,7,GDH-TPI DR=3.8*
O=C(O)COc1c(-c2ccc(Cl)cc2)oc2ccccc2c1=O,8,0,-1,-9,7,0,·,·,
O=C(Nc1ccc2oc(-c3cccc4ccccc34)nc2c1)c1ncn[nH]1,36*,4,2,-96,66*,-1,36*,29*,
C/C(=N/NC(=O)c1ccoc1C)c1cccs1,·,·,6,·,·,·,·,·,
CCn1c(SCC(=O)Nc2ccc(C(N)=O)cc2)nc2sc(C)c(C)c2c1=O,·,·,0,·,·,·,·,·,
CCCCN(C)CCNC(=O)c1cc2c(-c3cccc(OC)c3)nn(C)c2s1,20,2,-7,13,42*,-1,47*,27*,
CCN(CC)CCCNC(=O)c1cc2c(-c3cccc(OC)c3)nn(C)c2s1,12,10,4,-10,58*,-3,102*,87*,
COc1ccc(C(=O)N(CN2CCCC2=O)c2ccc(C)cc2)cc1,0,-3,0,-27,1,0,·,·,
